# Reference: the supplement of paper PMC6555819
# Assays:
# Experiment in all cases: PBM binding z-score (relative to random genomic background probes); higher = stronger binding; sequences stand for … in GC…GCGATTGACAGCGTAGAATGAAGG
# [1] = tested on: FXR:RXRa (NR concentration 270 nM, RXRa partner concentration 90 nM)
# Method in brief: (§1)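 Binding z-scores were set against random background probes. The data came from custom Agilent 4×180K protein-binding microarrays carrying double-stranded probes with 34-nt variable regions, incubated 1 h with ligand-free nuclear receptor dimers. Partner-specific antibodies detected binding, and scanned fluorescence was regression-normalized.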
# [2] = tested on: LXRa:RXRa (NR concentration 270 nM, RXRa partner concentration 90 nM)
# Method in brief: as §1
# [3] = tested on: LXRa homodimer (NR concentration 270 nM)
# Method in brief: as §1
# [4] = tested on: LXRb:RXRa (NR concentration 270 nM, RXRa partner concentration 90 nM)
# Method in brief: as §1
# [5] = tested on: LXRb homodimer (NR concentration 270 nM)
# Method in brief: as §1
# [6] = tested on: PPARa:RXRa (NR concentration 270 nM, RXRa partner concentration 90 nM)
# Method in brief: as §1
# [7] = tested on: PPARg:RXRa (NR concentration 180 nM, RXRa partner concentration 90 nM)
# Method in brief: as §1
# [8] = tested on: PPARg:RXRa 270nM:90nM, anti-RXR (NR concentration 270 nM, RXRa partner concentration 90 nM)
# Method in brief: as §1
# [9] = tested on: PPARg:RXRa 30nM:10nM, anti-RXR (NR concentration 30 nM, RXRa partner concentration 10 nM)
# Method in brief: as §1
# [10] = tested on: PPARg:RXRa 90nM:30nM, anti-RXR (NR concentration 90 nM, RXRa partner concentration 30 nM)
# Method in brief: as §1
Sequence,PBM binding z-score [1],PBM binding z-score [2],PBM binding z-score [3],PBM binding z-score [4],PBM binding z-score [5],PBM binding z-score [6],PBM binding z-score [7],PBM binding z-score [8],PBM binding z-score [9],PBM binding z-score [10]
CCTTGGAGGACAGAAGGTCAGAGCTGTCCGCTTT,1.46,1.83,0.306,1.23,-0.609,2.23,0.715,2.34,0.178,1.81
CACACTAGGTCAAGGTCAAAGTCGGTTTGTGCCA,7.12,6.07,5.26,4.87,2.5,5.71,8.74,7.44,5.6,7.61
CCTACTGGGCCACAGGTCATTGATTCCAATGCTC,1.51,1.55,1.48,2.12,0.443,4.11,8.34,7.57,6.11,7.68
ATCTCTAGGTAAGACTCTGTTCAGTGAAGAACGC,0.455,0.64,0.527,0.145,0.866,0.0687,0.000617,0.133,0.343,0.426
TCTGCTAGATCAACGATGGTCAGCTAATCTGCTA,-1.43,-0.641,-1.29,-0.993,-1.05,-0.231,-0.175,0.492,1.39,1.14
TCATATAGGGAAAAGGTGAAAGTCGGTGTGGTAA,1.4,1.47,0.577,1.64,0.109,4.56,7.27,7.61,6.66,8.2
CTACCAAGGTGAACAAGGTTGTTGATTACTATTC,0.708,0.561,-0.172,1.36,-0.417,1.53,0.7,0.746,-0.199,0.615
CCTGCTAGGCCATGGTCAGCTAATCTACAGTATG,-0.543,-0.565,-0.936,-0.753,-0.769,-0.617,0.069,-0.552,-0.451,-0.579
AGAACGAGGGCACGCTGAGTTGATAGTAGAGTAG,0.725,0.439,-0.765,0.35,-0.699,2.1,1.94,1.62,0.448,0.971
CCTGCTAGGTCATGGTCATCTAATCTACAGTATG,3.56,2.73,0.055,1.89,-0.408,3.6,2.73,3.03,0.662,1.85
GCTAACAGGCCATTTGGGTCACTCAATGACGGGC,0.418,0.268,-0.00824,0.389,-0.169,1.73,0.912,0.349,-0.624,-0.263
TCATATAGCTAATACAGGTGAAAGTCGGCATCTA,0.322,0.835,0.0705,0.543,-0.0868,1.17,0.706,1.77,3.13,2.35
AGAATGAGGTTATACGTAGATGAGGGAAGAAAGT,2.17,1.97,0.0433,1.72,0.276,3.19,2.17,2.49,1.05,1.88
CCGATTAGTTGACCATAAGGGCAACCGAAGCTCG,0.669,0.102,-0.113,0.217,-0.191,0.52,0.357,0.312,-0.22,0.0545
ATCTCTGGGTAAAGATAGTTCAGTGAATGCAAAT,-0.122,3.7,0.422,0.738,0.449,0.473,0.419,0.54,0.327,0.434
TAGCGTAGGTCATGCGGGCCAGTATAGTGTCGGC,4.01,3.6,0.172,2.19,-0.449,3.68,1.98,2.43,0.234,1.45
TCATATATGTAAAGGTGAAAGTCGAACGATATGA,0.775,1.41,-0.143,1.2,-0.14,2.68,2.6,3.13,3.73,3.47
CCGACTGGGGCAAAGATTACCATACTCAGTACGA,-0.494,-0.583,-0.45,-0.138,-1.19,1.89,4.52,5.48,3.98,6.06
TAGCCTAGGTCAGATCTGGCCAGTATACGCTATA,1.53,1.13,-0.379,0.773,0.0198,1.43,0.793,0.718,-0.145,0.178
AGAACGAGGGCAATGAGTCGATAGCACGGGTGGC,0.187,-0.15,-0.625,-0.448,-0.595,1.03,1.41,0.849,0.0259,0.789
AGTCAAAATTCAGGACGAGGTAACGTAAAGCACG,0.194,-0.186,0.224,-0.188,-0.336,0.0316,0.944,0.294,0.281,0.217
CCTTCTGGGCCAAGGTCATTGATCAGTCAAAGCA,2.83,2.99,0.639,2.84,-0.27,3.75,3.12,4.15,1.37,3.57
ATCCCTAGGTAACCAAGTTCAGTGAATGCCGAAC,0.476,1.09,1.1,0.956,0.382,0.985,0.276,0.246,-0.161,-0.0393
GCTCGGAGGACAAGGTCAAAGCTTTGTCCGTAGA,4.6,3.98,0.466,3.14,0.0189,4.19,2.56,3.57,0.553,2.47
CCTACTGGGACATCAGGTCATTGATATCAACGTT,1.42,1.88,2.8,2.06,0.52,2.67,2.46,3.36,1.61,3.06

Sequence,PBM binding z-score [1],PBM binding z-score [2],PBM binding z-score [3],PBM binding z-score [4],PBM binding z-score [5],PBM binding z-score [6],PBM binding z-score [7],PBM binding z-score [8],PBM binding z-score [9],PBM binding z-score [10]
TCTAGTTGGTGAAAGGTCACACACTCGAAATGCG,5.7,5.73,3.63,5.31,1.6,6.32,10.8,9.75,9.91,11.4
ACTATTAGTTGAGACGAGCGCAACCGATAGGTTG,-0.41,-0.534,-0.214,-0.638,-0.159,-0.642,0.477,-0.52,-0.422,-0.414
TCAGACAGGTAAAGGTAACTCAGGTACGCAGTCG,1.07,3.02,0.16,1.79,0.229,1.48,1.11,2.56,4.03,3.14
GCGACTTGGGCAAAGCAGGTTACCATAAGGTTGG,-0.371,-0.57,-0.467,-0.537,-1.29,0.243,0.451,-0.351,-0.654,-0.41
AGCGAAAGGTCGACGAGGTGAGTATACACCGTTT,4.18,2.97,-0.376,2.37,-0.286,4.3,3.21,3.62,0.842,2.31
CCTCCAAGGTCAAAGGTCAGTGAAGAGATGACGG,8.2,6.83,3.53,6.63,1.95,7.19,10.5,8.79,8.47,9.3
ATATGTGGGTTAGCTGGGGTCATTCAGACTAGGC,4.69,5.5,2.93,4.93,2.51,5.09,5.17,4.9,2.27,4.19
CGTACTGGGCCACGAAAGGTCATTGATTCAGTGA,4.13,4.99,5.16,4.46,0.336,4.75,4.87,4.93,2.22,4.16
TGAATCAGGTTAAAGATCAGGGAACGTGGCGTCG,0.631,0.732,-0.19,0.221,-0.0822,3.29,4.92,5.85,5.28,6.34
AGAACGAGGGAAATGAGTTGATAGCACGGGTGGC,-0.469,-0.525,-0.561,-0.828,-0.449,-0.481,0.813,-0.497,-0.0468,-0.319
ATATGTAGGTTAAGGGTCATTCATGTTGGTTCGC,5.05,4.86,3.12,4.48,1.33,6.66,11.6,9.59,9.79,10.5
GTACCAAGGTGAATAGGTCGTTTATGAGTAGGCG,0.975,1.13,0.161,0.811,-0.198,2.44,1.62,1.79,0.597,1.5
TCTTGTAGATCAGCAGGTTAACAAAGCTGGCCAA,0.321,0.368,-0.313,0.507,-0.6,1.21,0.102,1.77,2.61,2.21
AGTCAAAGTTCAGGAAGAGGTAACGTAAAGCACG,3.92,3.76,0.911,2.07,0.602,3.54,4.98,4.92,1.98,3.88
ATCGAAAGGTCGTGAGGTGAGTATCCAGAAAGGC,5.07,4.11,0.195,3.04,0.388,4.97,4.11,4.31,1.14,2.9
TTTTGTAGATCAAGCAGGTTAAGAAAGCCTGAGT,-0.215,-0.0979,0.00472,0.194,-0.0652,0.567,-0.416,0.238,0.224,-0.0432
CGAACTAGGTCAAGCACAGTGAATCTCCGCACGC,4.1,2.35,0.195,1.67,-0.136,4.74,7.62,6.72,4.49,6.09
CTACCAAGGTGAGCAAGGTCGTTGATTACTATTC,0.474,0.615,-0.2,0.949,-0.778,1.59,0.312,0.556,-0.319,-0.252
TCTAGTAGGTTAGTCGGGGCATTCAGCCAACATA,0.874,0.731,0.367,1.54,0.412,1.9,0.856,2.5,2.88,2.8
ATCGAAAGGTCGACTAGGTGAGTATACACCGTTT,4.12,3.17,0.302,2.94,0.797,4.24,2.56,3.24,1.06,2.34
CAAACTAGGTCAGGAGGTCAAAGTCCGCTTCCCG,5.51,5.22,4.23,4.39,1.11,5.91,8.99,7.3,5.95,7.43
ATCGATAGGTCGAGGTGAGTATAGAGAAAGGGAA,0.48,0.636,-0.293,0.566,-0.118,2.02,0.873,0.711,0.245,0.369
ACAGACAGGTGATGAAGGTTACTCAGGCTATCAT,0.29,0.278,0.0459,0.276,-0.288,0.714,0.777,0.381,0.107,0.0691
AATACAGGGCCATCGTAGGCCAGAGTACGCACAG,0.0639,0.221,-0.132,-0.283,-0.499,0.0726,0.954,-0.0465,-0.14,-0.0369
